# Inconclusive results are not listed. The source made the active and inactive calls. Calls come from the whole dose curve; as a rule, active = well fitted activation curve with a large enough effect; inconclusive = small, poorly fitted or top-dose-only effect; inactive = no such curve, though single readings can be large or run the other way.
# Assay: qHTS Assay for NPC1 Promoter Activators: Hit Validation Using Renila Luciferase Read-Out for NPC1; for activity change, positive = activation: % of control where 0% means no effect
# Settings: Huh7 NPC1 promoter-luciferase reporter, luminescence, 24 h; series mostly up to 76.9 µM; activity change, positive = activation: at the top concentration
# Procedure, shortened: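 Huh7 cells stably carrying NPC promoter-luciferase reporter, exposed to compound for 24 h at 37 deg C. Luminescence read 10 min after adding luciferase detection reagent at room temperature.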
# Potency is the fitted concentration of half-maximal effect.
SMILES,"activity change, positive = activation",Potency
COc1ccc(NC(=O)CCCN2C(=O)C(c3ccccc3)Oc3cccnc32)cc1OC (stereo not drawn),-18.8% (inactive),–
CCOC(=O)c1ccc(-c2nnc(-c3ccc(Cl)cc3Cl)o2)cc1,-0.889% (inactive),–
COc1ccc(C(=O)OCC(=O)N2CCCC2=O)c(OC)c1,-4.88% (inactive),–
CC(Sc1nnc(C(F)(F)F)n1C)C(=O)Nc1ccc(S(N)(=O)=O)cc1 (stereo not drawn),-6.53% (inactive),–
COC(=O)c1ccccc1NC(=O)c1cc(-c2cccs2)on1,20.1% (inactive),–
Cc1ccc(N(O)C(=O)NCCCCNC(=O)N(O)c2ccc(C)cc2)cc1,4.31% (inactive),–
Cc1nc2sc(C(=O)OC(C)C)c(N)c2c(C)c1C,0.223% (inactive),–
Cc1ccccc1NC(=O)CSc1ccc(-c2cccnc2)nn1,8.75% (inactive),–
Cc1ccc2nc(NC(=O)CCn3cccc3)sc2c1,16.6% (inactive),–
O=C(NCCc1c[nH]c2ccccc12)C(=O)NCC(c1ccco1)N1CCN(c2ccccc2F)CC1 (stereo not drawn),-31.8% (inactive),–
CC(C)CC(=O)N1CCN(c2ccc(NC(=O)c3ccco3)cc2)CC1,9.56% (inactive),–
COc1ccc(NC(=O)CN(C)C(=O)c2ccc(=O)[nH]c2)cc1,-7.94% (inactive),–
Cc1cc(C)cc(N(CC(=O)NC2CCCC2)C(=O)CNC(=O)c2ccco2)c1,3.56% (inactive),–
COc1ccc([N+](=O)[O-])cc1COc1ccc2c(-c3ccccc3)cc(=O)oc2c1,–,1.46 µM (active)
CC(C)(C)C(=O)NC(=S)Nc1ccccc1F,-37% (inactive),–
COc1ccc(-c2noc(N3CCCC(C(=O)Nc4ccccc4F)C3)n2)cc1 (stereo not drawn),4.18% (inactive),–
Cc1[nH]n(-c2cccc3ccccc23)c(=O)c1/C=N/c1sc2c(c1C#N)CCC2,-5.9% (inactive),–
COc1ccc(S(=O)(=O)NC(C(=O)NCCc2ccccn2)C(C)C)cc1 (stereo not drawn),-2.89% (inactive),–
COCCSc1ncnc2c1oc1nc3c(cc12)COC(C)(C)C3,-7.48% (inactive),–

SMILES,"activity change, positive = activation",Potency
COCc1cc(C)nc(N/N=C/c2ccc(-c3ccc(Cl)cc3[N+](=O)[O-])o2)c1C#N,14.9% (inactive),–
CC(=O)c1cccc(NC(=O)N2CCOCC2)c1,-6.02% (inactive),–
O=C(CSc1nnc(-c2ccccn2)o1)Nc1ccccc1Cl,-7.37% (inactive),–
COc1ccc(-c2csc(Nc3ncccn3)n2)cc1C,5.9% (inactive),–
CCCOP(=O)(c1ccc(N(C)C)cc1)C(O)c1cccnc1 (stereo not drawn),5.33% (inactive),–
Nc1nc(SCCO)[nH]c(=O)c1NC(=O)c1ccco1,10% (inactive),–
COc1ccccc1N(C(=O)c1snc(C(N)=O)c1N)C(C(=O)NC1CCCCC1)c1cccc(OC)c1OC (stereo not drawn),–,11.6 µM (active)
O=C(CCCOc1ccc(Cl)cc1)N1CCCCC1,-10.6% (inactive),–
O=C(CCNC(=O)c1ccc(Br)o1)NCc1ccc(Cl)cc1,2.26% (inactive),–
Nc1ccc(C(=O)Nc2ccccc2N)cc1,–,16.4 µM (active)
Cc1nc(-c2ccc(S(=O)(=O)Oc3ccc(Cl)cc3Cl)s2)cs1,-47.3% (inactive),–
CCCCc1cc(=O)oc2cc(OCC(=O)N3CCOCC3)ccc12,7.43% (inactive),–
CCCCCCOc1ccc(OC(=O)c2cccnc2)cc1,–,1.84 µM (active)
NNC(=O)c1cccc(S(=O)(=O)Nc2cc(Cl)ccc2Cl)c1,16.5% (inactive),–
O=C(/C=C/c1ccco1)NCC1OCCc2ccccc21 (stereo not drawn),11.3% (inactive),–
COc1ccc(NC(=S)NNC(=O)c2cccs2)cc1,-67.6% (inactive),–
N#C/C(=C\c1ccc[nH]1)C(=O)Nc1ccccc1Cl,–,23.2 µM (active)
CCCC(C)NC(=O)c1ccc(OCc2ccc(Cl)cc2)c(OC)c1 (stereo not drawn),-13.6% (inactive),–
CCOC(=O)c1ccccc1NC(=O)CSc1nnc(Cc2cccn2C)n1-c1ccc(F)cc1,–,46.3 µM (active)

# Reference: PubChem BioAssay AID720526 (National Center for Advancing Translational Sciences (NCATS), 2013)
